Experimental data reported in PubChem BioAssay (NCATS).
Results filed as inconclusive are left out. Calls of active or inactive are those of the source. Calls follow the shape of the dose curve; as a rule, active = well fitted cell-killing curve with a large enough effect; inconclusive = small, poorly fitted or top-dose-only effect, or effect the other way; inactive = flat fitted curve, though single readings scatter.

Experiments:
Experiment in all cases: Primary qHTS to identify gynecologic anti-cancer compounds using libraries of approved drugs and bioactive compounds (AID 1345084); also: nearly all actives have a fitted effect of over 55% in size
Settings in all cases: Gynecologic cancer cell panel viability, ATPlite luminescence, 48 h; series mostly up to 57.5 µM
[1] = tested on: JEG-3
In short: (§1)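 Luminescence from the ATPlite ATP-monitoring reagent indicates viable cell number; lower signal means cytotoxicity. Cells received compound 16 h after seeding and were exposed for 48 h across five concentrations.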

[2] = tested on: OV90
In short: as §1

[3] = tested on: PA-1
In short: as §1

[4] = tested on: SKOV3
In short: as §1

[5] = tested on: Tov-21-G
In short: as §1

[6] = tested on: Tov112D
In short: as §1
% is scaled to controls: 0 for no effect and ±100 for the full control effect.

C[C@]1(OC(=O)/C=C/c2ccccc2)C[C@H](O)[C@]2(O)C=CO[C@@H](O[C@@H]3O[C@H](CO)[C@@H](O)[C@H](O)[C@H]3O)C12 (some centres undefined)
inactive: Potency [1] | Potency [2] | Potency [3] | Potency [4] | Potency [5] | Potency [6]

C=C1CC[C@H]2[C@@](C)(CCC(O)[C@@]2(C)CO)[C@@H]1C/C=C(/C(=O)O)C(O)CO (some centres undefined)
inactive: Potency [1] | Potency [2] | Potency [3] | Potency [4] | Potency [5] | Potency [6]

Nc1nonc1C(=Nc1ccc(F)c(Cl)c1)NO
inactive: Potency [1] | Potency [2] | Potency [3] | Potency [4] | Potency [5] | Potency [6]

CO[C@@H]1COCC[C@@H]1N[C@@H]1CC[C@@](C(=O)N2CCc3ncc(C(F)(F)F)cc3C2)(C(C)C)C1
inactive: Potency [1] | Potency [2] | Potency [3] | Potency [4] | Potency [5] | Potency [6]

C[C@@H]1C/C=C/C=C\C=C\C=C\[C@H](O[C@@H]2O[C@H](C)[C@@H](O)[C@H](N)[C@@H]2O)C[C@@H]2O[C@](O)(C[C@@H](O)C[C@H]3O[C@@H]3/C=C/C(=O)O1)C[C@H](O)[C@H]2C(=O)O
inactive: Potency [1] | Potency [2] | Potency [3] | Potency [4] | Potency [5] | Potency [6]

CC(C)N(C[C@H]1O[C@@H](n2cnc3c(N)ncnc32)[C@H](O)[C@@H]1O)C1CC(CCc2nc3ccc(C(C)(C)C)cc3[nH]2)C1 (some centres undefined)
inactive: Potency [1] | Potency [2] | Potency [3] | Potency [4] | Potency [5] | Potency [6]

NC(=O)[C@H]1CCCCc2c1[nH]c1ccc(Cl)cc21
inactive: Potency [1] | Potency [2] | Potency [3] | Potency [4] | Potency [5] | Potency [6]

CC(=O)O[C@H]1C[C@@H]2[C@]3(CC[C@]4(C)[C@@H](C5(C)CCC(C(C)(C)O)O5)[C@@H](O)C[C@@]24C)C[C@@]32CC[C@H](O[C@@H]3OC[C@@H](O)[C@H](O)[C@H]3O)C(C)(C)[C@H]12 (some centres undefined)
inactive: Potency [1] | Potency [2] | Potency [3] | Potency [4] | Potency [5] | Potency [6]

C/C(=C\CO)CC/C=C(\C)C(=O)O[C@H]1[C@H](OC2OC=C(C(=O)O)C3CCC(C)(O)C23)O[C@H](CO)[C@@H](O)[C@@H]1O (some centres undefined)
inactive: Potency [1] | Potency [2] | Potency [3] | Potency [4] | Potency [5] | Potency [6]

CC12CCC3c4ccc(O)cc4CCC3C1CCC2OC1OC(C(=O)O)C(O)C(O)C1O (centres undefined)
inactive: Potency [1] | Potency [2] | Potency [3] | Potency [4] | Potency [5] | Potency [6]

Cc1nnc(C(C)C)n1C1CC2CCC(C1)N2CCC(NC(=O)C1CCC(F)(F)CC1)c1ccccc1 (centres undefined)
inactive: Potency [1] | Potency [2] | Potency [3] | Potency [4] | Potency [5] | Potency [6]

COC(=O)C1=C[C@@H](O)[C@@H](O)[C@H](O[C@@H]2O[C@H](COC(=O)/C=C/c3ccccc3)[C@@H](O)[C@H](O)[C@H]2O)C1
inactive: Potency [1] | Potency [2] | Potency [3] | Potency [4] | Potency [5] | Potency [6]

C=C1[C@H]2CC[C@]3(O)[C@@](CC[C@@H]4[C@](C)(C(=O)O)CCC[C@]43C)(C2)[C@H]1OC(=O)/C(C)=C\C
inactive: Potency [1] | Potency [2] | Potency [3] | Potency [4] | Potency [5] | Potency [6]

C=CC1(C)CC2=CCC3C(C)(C(=O)O)CCCC3(C)C2CC1OC(C)=O (centres undefined)
inactive: Potency [1] | Potency [2] | Potency [3] | Potency [4] | Potency [5] | Potency [6]

C=CC1(C)C=C2C(=O)CC3C(C)(C)CCCC3(C(=O)O)C2(O)CC1 (centres undefined)
inactive: Potency [1] | Potency [2] | Potency [3] | Potency [4] | Potency [5] | Potency [6]

COc1cc(O[C@@H]2O[C@H](CO)[C@@H](O)[C@H](O)[C@H]2O)c(CCC(=O)OC[C@H]2O[C@@H](Oc3cc(OC)c(C4OC(=O)C(C)(O)C4O)cc3CCC(=O)O)[C@H](O)[C@@H](O)[C@@H]2O)cc1C1OC(=O)C(C)(O)C1O (some centres undefined)
inactive: activity change, negative = cytotoxicity [1] -12.6% [at 11.6 µM] | activity change, negative = cytotoxicity [2] -1.59% [at 11.6 µM] | activity change, negative = cytotoxicity [3] -4.41% [at 11.6 µM] | activity change, negative = cytotoxicity [4] -20.1% [at 11.6 µM] | activity change, negative = cytotoxicity [5] -4.07% [at 11.6 µM] | activity change, negative = cytotoxicity [6] 3.59% [at 11.6 µM]

COC(=O)[C@]12C(=O)C(C)=C(O)[C@@]1(C)C(C)=CC1[C@@]34CC[C@@H](OC(C)=O)C(C)(C)C3[C@H](C[C@]12C)OC4=O (some centres undefined)
inactive: Potency [1] | Potency [2] | Potency [3] | Potency [4] | Potency [5] | Potency [6]

C[C@]12CCC(=O)C=C1[C@@H](O)C[C@@H]1[C@@H]2[C@@H](O)C[C@@]2(C)[C@H]1CC[C@]2(O)C(=O)CO
inactive: Potency [1] | Potency [2] | Potency [3] | Potency [4] | Potency [5] | Potency [6]

COC12CC3C(C(C)C1=CC(=O)O2)C(O)C(OC(C)=O)C1C(C)(C)C(OC(C)=O)CCC31C (centres undefined)
inactive: Potency [1] | Potency [2] | Potency [3] | Potency [4] | Potency [5] | Potency [6]

C=C(C(=O)O)C1CCC(C)C2CCC(=O)OC2(C)C1 (centres undefined)
inactive: Potency [1] | Potency [2] | Potency [3] | Potency [4] | Potency [5] | Potency [6]

CC(=O)OC(CSC1CCC(=O)OC(C)CCC(=O)C1)C(=O)O (centres undefined)
inactive: Potency [1] | Potency [2] | Potency [3] | Potency [4] | Potency [5] | Potency [6]

C[C@@H]1O[C@@H](O[C@H]2[C@H](OC(=O)C34CCC(C)(C)CC3C3=CCC5C6(C)CC(O)C(O[C@@H]7O[C@H](CO)[C@@H](O)[C@H](O)[C@H]7O)C(C)(C(=O)O)C6CCC5(C)C3(CO)CC4)O[C@H](C)[C@H](O)[C@@H]2O)[C@H](O)[C@H](O)[C@H]1O[C@@H]1OC[C@@H](O)[C@H](O)[C@H]1O (some centres undefined)
inactive: activity change, negative = cytotoxicity [1] 4.58% [at 11.6 µM] | activity change, negative = cytotoxicity [2] 3.81% [at 11.6 µM] | activity change, negative = cytotoxicity [3] 8.42% [at 11.6 µM] | activity change, negative = cytotoxicity [4] 7.96% [at 11.6 µM] | activity change, negative = cytotoxicity [5] 2.58% [at 11.6 µM] | activity change, negative = cytotoxicity [6] 2.79% [at 11.6 µM]

CC1(C)O[C@@]2(C)CC[C@@H]1C[C@@H]2OC1OC(CO)C(O)C(O)C1O (some centres undefined)
inactive: Potency [1] | Potency [2] | Potency [3] | Potency [4] | Potency [5] | Potency [6]

O=C(c1ccccn1)c1cnn2c(-c3ccncc3)ccnc12
inactive: Potency [1] | Potency [2] | Potency [3] | Potency [4] | Potency [5] | Potency [6]

O=c1ccn([C@@H]2O[C@H](CO)[C@@H](O)[C@H]2O)c(=O)[nH]1
inactive: Potency [1] | Potency [2] | Potency [3] | Potency [4] | Potency [5] | Potency [6]

N[C@H]1C[C@H]1c1ccc(-c2cccc(O)c2)cc1
inactive: Potency [1] | Potency [2] | Potency [3] | Potency [4] | Potency [5] | Potency [6]

C=C(C)C(=O)O[C@H]1C[C@@](C)(OC(C)=O)[C@@]2(O)CC[C@@](C)(O)[C@H](OC(C)=O)[C@@]23OC(=O)C(COC)=C13
inactive: Potency [1] | Potency [2] | Potency [3] | Potency [4] | Potency [5] | Potency [6]

COc1cc(/C=C/C(=O)OC2CC(OC(C)=O)C(OC(C)=O)C3C2CCC2C(=O)OC(c4ccoc4)CC23C)ccc1O[C@@H]1O[C@H](CO)[C@@H](O)[C@H](O)[C@H]1O (some centres undefined)
inactive: Potency [1] | Potency [2] | Potency [3] | Potency [4] | Potency [5] | Potency [6]

CO[C@@H](Cc1ccc(OCCc2nc(-c3ccccc3)oc2C)c2ccsc12)C(=O)O
inactive: Potency [1] | Potency [2] | Potency [3] | Potency [4] | Potency [5] | Potency [6]

CC1(C)C(=O)N2c3ccccc3[C@]3(CC(n4cnc5ccccc5c4=O)C(=O)O3)[C@H]2N1O (some centres undefined)
inactive: Potency [1] | Potency [2] | Potency [3] | Potency [4] | Potency [5] | Potency [6]

C[C@@H]1O[C@@H](O[C@H]2[C@H](O)[C@@H](O)[C@H](OC[C@H]3O[C@@H](OC(=O)[C@]45CCC(C)(C)C[C@H]4C4=CCC6[C@@]7(C)C[C@H](O)[C@H](O[C@@H]8O[C@H](CO)[C@@H](O)[C@H](O)[C@H]8O)[C@@](C)(C(=O)O)C7CC[C@@]6(C)[C@]4(C)CC5)[C@H](O[C@@H]4O[C@H](CO)[C@@H](O)[C@H](O)[C@H]4O)[C@@H](O)[C@@H]3O)O[C@@H]2CO)[C@H](O)[C@H](O)[C@H]1O (some centres undefined)
inactive: activity change, negative = cytotoxicity [1] -3.92% [at 6.55 µM] | activity change, negative = cytotoxicity [2] 0.564% [at 6.55 µM] | activity change, negative = cytotoxicity [3] 15.2% [at 6.55 µM] | activity change, negative = cytotoxicity [4] 8.21% [at 6.55 µM] | activity change, negative = cytotoxicity [5] 6.93% [at 6.55 µM] | activity change, negative = cytotoxicity [6] 5.3% [at 6.55 µM]

CC1CCC2(NC1)OC1C(=O)C3C4CCC5CC(O[C@@H]6O[C@H](CO)[C@@H](O)[C@H](O)[C@H]6O[C@@H]6O[C@@H](C)[C@H](O)[C@@H](O)[C@H]6O)CCC5(C)C4CCC3(C)C1C2C (some centres undefined)
inactive: Potency [1] | Potency [2] | Potency [3] | Potency [4] | Potency [5] | Potency [6]

CCC(CCO[C@@H]1O[C@H](CO[C@H]2OC[C@](O)(CO)[C@H]2O)[C@@H](O)[C@H](O)[C@H]1O)C(C)(C)O (some centres undefined)
inactive: Potency [1] | Potency [2] | Potency [3] | Potency [4] | Potency [5] | Potency [6]

C[C@@H]1O[C@@H](O[C@H]2[C@H](O)[C@@H](C(=O)O)O[C@@H](O[C@H]3CC[C@@]4(C)C(CC[C@]5(C)C4CC=C4C6CC(C)(C)CC[C@]6(C(=O)O)CC[C@]45C)C3(C)C)[C@@H]2O[C@@H]2O[C@H](CO)[C@@H](O)[C@H](O)[C@H]2O)[C@H](O)[C@H](O)[C@H]1O (some centres undefined)
inactive: activity change, negative = cytotoxicity [1] -1.5% [at 11.6 µM] | activity change, negative = cytotoxicity [2] -2.55% [at 11.6 µM] | activity change, negative = cytotoxicity [3] -11.5% [at 11.6 µM] | activity change, negative = cytotoxicity [4] -1.84% [at 11.6 µM] | activity change, negative = cytotoxicity [5] 0.088% [at 11.6 µM] | activity change, negative = cytotoxicity [6] 0.16% [at 11.6 µM]
